Experimental data reported in PubChem BioAssay AID1347418 (Sanford-Burnham Center for Chemical Genomics, 2020).
Values joined by “and” are separate entries in the source; they are usually repeats but may differ in a detail not shown here. Identical values can stand only once. Out of some 1,300 compounds screened, about 750 (58%) were called active. The list shows a part of the results.

target: Sulfhydryl oxidase 1 (Homo sapiens) (UniProt O00391); test: QSOX1 enzyme inhibitors, primary screen, biochemical, ROS-Glo H2O2 luminescence, HTS (AID 1347418); conditions: recombinant QSOX1, ROS-Glo H2O2 luminescence; at 12.5 µM; active compounds read high; active = any value above zero
Sequence (O00391 whole entry, looked up): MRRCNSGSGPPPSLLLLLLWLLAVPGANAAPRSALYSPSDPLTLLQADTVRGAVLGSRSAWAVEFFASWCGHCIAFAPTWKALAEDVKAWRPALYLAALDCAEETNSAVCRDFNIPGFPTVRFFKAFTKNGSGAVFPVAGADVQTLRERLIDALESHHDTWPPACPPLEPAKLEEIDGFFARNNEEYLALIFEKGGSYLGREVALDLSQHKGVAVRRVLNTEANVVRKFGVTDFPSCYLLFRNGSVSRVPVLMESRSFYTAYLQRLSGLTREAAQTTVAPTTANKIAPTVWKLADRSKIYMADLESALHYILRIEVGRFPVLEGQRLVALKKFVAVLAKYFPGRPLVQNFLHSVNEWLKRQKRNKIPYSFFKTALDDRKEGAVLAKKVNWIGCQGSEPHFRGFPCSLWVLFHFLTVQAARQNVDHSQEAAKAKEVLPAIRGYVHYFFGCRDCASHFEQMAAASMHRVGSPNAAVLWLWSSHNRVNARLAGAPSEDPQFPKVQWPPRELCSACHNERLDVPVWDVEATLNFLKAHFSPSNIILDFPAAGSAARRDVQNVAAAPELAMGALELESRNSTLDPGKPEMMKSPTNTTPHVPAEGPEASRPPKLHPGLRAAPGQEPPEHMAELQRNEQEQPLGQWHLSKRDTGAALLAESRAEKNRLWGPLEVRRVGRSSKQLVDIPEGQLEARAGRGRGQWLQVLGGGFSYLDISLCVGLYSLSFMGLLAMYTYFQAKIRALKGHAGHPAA

Structure (SMILES) | inhibition
C=C[C@H]1CN2CC[C@@H]1C[C@H]2[C@@H](O)c1ccnc2ccc(OC)cc12 | -3% (inactive)
NCCS(=O)(=O)O | -4.9% (inactive)
Nc1nc2c(ncn2[C@@H]2O[C@H](CO)[C@@H](O)[C@@H]2O)c(=O)[nH]1 | -3.6% (inactive)
CC(C)c1ccc2c(c1)c(SC(C)(C)C)c(CC(C)(C)C(=O)O)n2Cc1ccc(Cl)cc1 | 8.9% (active)
CNC(=O)[C@H]1O[C@@H](n2cnc3c(NCc4cccc(I)c4)ncnc32)C(O)[C@H]1O (stereo not given in full) | -1.8% (inactive)
CCn1c(=O)[nH]c2cc(Cl)c(Cl)cc21 | -5.4% (inactive)
CC(C)[C@@H]1CC[C@@H](C)C[C@@H]1P(=O)(c1ccccc1)c1ccccc1 | 2.9% (active)
COc1ccc(CCN(C)CCc2ccc(OC)c(OC)c2)cc1OC | -0.5% (inactive)
CCN(CC)c1ncnc2c1ncn2[C@@H]1O[C@H](COP(=O)(O)OP(=O)(O)C(Br)(Br)P(=O)(O)O)[C@@H](O)[C@H]1O | -1% (inactive)
CN1CCN(CCCN2c3ccccc3Sc3ccc(C(F)(F)F)cc32)CC1 | 27.4% (active)
CN1CCC(=C2c3ccccc3C=Cc3ccccc32)CC1 | 2.2% (active)
CCN(CC)CCCC(C)Nc1ccnc2cc(Cl)ccc12 (stereo not given) | -4.9% (inactive)
[Li+] | 0% (inactive)
Cc1ccc(=O)n(-c2ccccc2)c1 | 0.9% (active)
CCOC(=O)N1CCN(/[N+]([O-])=N/Oc2ccc([N+](=O)[O-])cc2[N+](=O)[O-])CC1 | -34% (inactive)
CCCN(CCC)CCc1cccc2c1CC(=O)N2 | 1.5% (active)
O=c1c2ccccc2nc2n1CCc1c-2[nH]c2ccccc12 | 5% (active)
Clc1ccc(C(c2ccccc2Cl)C(Cl)Cl)cc1 (stereo not given) | 22.6% (active)
O=Nc1c(-c2c(O)[nH]c3ccccc23)[nH]c2ccccc12 | 42.8% (active)
CC(C)c1cccc(C(C)C)c1N1C(=O)c2ccc(O)cc2C1=O | 0.3% (active)
COc1ccc(/C=C2\COc3ccc(C)cc3C2=O)cc1O | -1.7% (inactive)
O=C(O)c1cc2cc(F)ccc2[nH]1 | 6.8% (active)
O=c1[nH]c2cc(Cl)ccc2c(O)c1-c1ccc(Oc2ccccc2)cc1 | -2.9% (inactive)
CC1=C(C(=O)O)N2C(=O)[C@@H](NC(=O)C(N)C3=CCC=CC3)[C@H]2SC1 (stereo not given in full) | -1.3% (inactive)
CC(C)(Sc1ccc(CCN(CCCCC2CCCCC2)C(=O)NC2CCCCC2)cc1)C(=O)O | 0.8% (active)

Structure (SMILES) | inhibition
CCCn1c(=O)c2[nH]c(-c3ccc(S(=O)(=O)O)cc3)nc2n(CCC)c1=O | -0.7% (inactive)
CC(=O)NCCc1c[nH]c2ccc(O)cc12 | 27.5% (active)
CCCCOc1cc(CC2CNC(=O)N2)ccc1OC (stereo not given) | -0.2% (inactive)
C[C@]12C=CC(=O)C=C1CC[C@@H]1C2=CC[C@]2(C)[C@@H](C(=O)CN3CCN(c4cc(N5CCCC5)nc(N5CCCC5)n4)CC3)CC[C@@H]12 | -5.3% (inactive)
O=C1NCc2c1c1c3ccccc3[nH]c1c1[nH]c3ccccc3c21 | 2.6% (active)
COc1ccc2cc([C@H](C)C(=O)O)ccc2c1 | -0.6% (inactive)
O=c1cc(-c2ccccc2)[nH]c2nc(Cl)ccc12 | -0.2% (inactive)
NC(=O)c1ccccc1 | 7.2% (active)
C[C@]12CC[C@@H]3c4ccc(O)cc4CC[C@H]3[C@@H]1CCC2=O | -1.6% (inactive)
CC(C)NCC(O)COc1ccc(CC(N)=O)cc1 (stereo not given) | -2% (inactive)
Nc1ccn([C@H]2CC[C@@H](CO)O2)c(=O)n1 | -3.2% (inactive)
CNC[C@H](O)c1ccc(O)c(O)c1 | 8.4% (active)
c1ccc2c(c1)CC(N1CCN(c3cccc4c3OCCO4)CC1)C2 | 4.5% (active)
NC(N)=NC(=O)c1nc(Cl)c(N2CCCCCC2)nc1N | 1.7% (active)
COc1ccc(CCn2nnnc2C2(c3ccc(C)cc3)CC2)cc1 | 0.5% (active)
O=C(O)c1cc(=O)c2c(Cl)cc(Cl)cc2[nH]1 | -1% (inactive)
CC(C)Cn1c(=O)n(C)c(=O)c2[nH]cnc21 | 1.8% (active)
N#C/C(=C\c1ccc(O)c(O)c1)C(=O)NCCCNC(=O)/C(C#N)=C/c1ccc(O)c(O)c1 | 25% (active)
CC#CCOC(=O)c1c(C)nc2sc3c(c2c1N)CCC(O)C3 (stereo not given) | 1.6% (active)
O=C1CCc2cc(OCCCCc3nnnn3C3CCCCC3)ccc2N1 | 1.5% (active)
Cc1cc(NC(=O)Nc2ccc3c(ccn3C)c2)sn1 | 4% (active)
CCCn1cnc2c1c(=O)n(CCCCC(C)=O)c(=O)n2C | 2.6% (active)
NS(=O)(=O)C#Cc1ccccc1 | 0.5% (active)
CCN(Cc1ccncc1)C(=O)C(CO)c1ccccc1 (stereo not given) | -4.5% (inactive)
O=C1Nc2ccc(I)cc2/C1=C/c1cc(Br)c(O)c(Br)c1 | 1.3% (active)

Structure (SMILES) | inhibition
CN(C)CC[C@@H](c1ccc(Cl)cc1)c1ccccn1 | 0% (inactive)
CC#C[C@]1(O)CC[C@H]2[C@@H]3CCC4=CC(=O)CCC4=C3[C@@H](c3ccc(N(C)C)cc3)C[C@@]21C | 29.9% (active)
CC(C)NCC(O)c1ccc(O)c(O)c1 (stereo not given) | 4.8% (active) and 11.3% (active)
C=C1C[C@@]23CC[C@H]4[C@@](C)(CCC[C@@]4(C)C(=O)OC4OC(CO)C(O)C(O)C4O)[C@@H]2CCC1(OC1OC(CO)C(O)C(O)C1OC1OC(CO)C(O)C(O)C1O)C3 (stereo not given in full) | 5.4% (active)
O=C(O)CCC(C(=O)O)N1C(=O)c2ccccc2C1=O (stereo not given) | -1% (inactive)
Cn1ncc(S(=O)(=O)Cc2ccccc2)c(Br)c1=O | -5.4% (inactive)
Cn1cc(C(F)(F)F)nc1-c1ccc(OCC(O)CNCCOc2ccc(O)c(C(N)=O)c2)cc1 (stereo not given) | 5.6% (active)
CC(C)NNC(=O)c1ccncc1 | 1.1% (active)
CC(CCc1ccc(O)cc1)NCCc1ccc(O)c(O)c1 (stereo not given) | 17.1% (active)
Cn1c(=O)c2[nH]c(-c3ccccc3)nc2n(C)c1=O | -2.7% (inactive)
CN(C)C(=O)/N=N/C(=O)N(C)C | 8.2% (active)
C[C@H]1O[C@@H](n2cc(F)c(=O)[nH]c2=O)[C@H](O)[C@@H]1O | 4.5% (active)
Cc1cc(C(C)(C)C)cc(C)c1CC1=NCCN1 | 3.9% (active)
CC(=O)O[C@H]1CC2(C)[C@@H](C[C@@H](O)[C@H]3[C@@]4(C)CC[C@@H](O)[C@@H](C)[C@@H]4CC[C@@]32C)/C1=C(/CCC=C(C)C)C(=O)O (stereo not given in full) | 2.7% (active)
Nc1nc2[nH]c(=O)cnc2c(=O)[nH]1 | 2.6% (active)
O=C1C2C=CC=CC2=NC(=S)N1CCN1CCC(=C(c2ccc(F)cc2)c2ccc(F)cc2)CC1 (stereo not given) | 4.4% (active)
Clc1ccc(N2CCN(Cc3cc4ccccn4n3)CC2)cc1 | 21.7% (active)
CC(=O)[C@H]1CC[C+]2C3CC=C4C[C@@H](OS(=O)(=O)[O-])CC[C@]4(C)C3CC[C@@]21C (stereo not given in full) | 1.8% (active)
COC1=C(OC)C(=O)c2ccccc2C1=O | 6.2% (active)
N[C@@H](Cc1cnc[nH]1)C(=O)O | 1.5% (active)
NC1(C(=O)O)CCCCC1 | -3.9% (inactive)
O=C1NCN(c2ccccc2)C12CCN(CCCC(c1ccc(F)cc1)c1ccc(F)cc1)CC2 | -2.5% (inactive)
CC[C@H](NC(=O)c1c(C)c(-c2ccccc2)nc2ccccc12)c1ccccc1 | -2% (inactive)
CC(C)(C)C(=O)Oc1ccc(S(=O)(=O)Nc2ccccc2C(=O)NCC(=O)O)cc1 | -1% (inactive)
CN1C2CCC1CC(OC(c1ccccc1)c1ccccc1)C2 (stereo not given) | -10.1% (inactive)

Structure (SMILES) | inhibition
Nc1ncnc2c1ncn2C1CCCO1 (stereo not given) | -0.8% (inactive)
OC(CN1CCC(Cc2ccc(F)cc2)CC1)c1ccc(Cl)cc1 (stereo not given) | 7.6% (active)
Cc1oncc1C(=O)Nc1ccc(C(F)(F)F)cc1 | 6.7% (active)
CCCCCCCC/C=C\CCCCCCCC(=O)NCCc1ccc(O)c(O)c1 | -7.8% (inactive)
CC[C@@H](C)[C@H]1O[C@]2(CC[C@@H]1C)C[C@@H]1C[C@@H](C/C=C(\C)[C@@H](O[C@H]3C[C@H](OC)[C@@H](O[C@H]4C[C@H](OC)[C@@H](O)[C@H](C)O4)[C@H](C)O3)[C@@H](C)/C=C/C=C3\CO[C@@H]4[C@H](O)C(C)=C[C@@H](C(=O)O1)[C@]34O)O2 | 1.1% (active)
CCCCNc1c(C(=O)OCC)c(C)nc2c1cnn2CC | 3.5% (active)
COc1ccc(CCN(C)CCCC(C#N)(c2ccc(OC)c(OC)c2)C(C)C)cc1OC (stereo not given) | -2.4% (inactive)
Cc1nc2c([nH]1)c(=O)n(C)c(=O)n2Cc1ccco1 | -1.4% (inactive)
CC(N)C(=O)OC(C)(C)Cc1ccc(Cl)cc1 (stereo not given) | -3.5% (inactive)
NS(=O)(=O)c1cc2c(cc1Cl)NC=NS2(=O)=O | 2.5% (active)
C#CCN(C)CCCOc1ccc(Cl)cc1Cl | -1.5% (inactive)
Cc1ccc(O)c(N=Nc2ccccc2)n1 | 67.9% (active)
CCCC(C(=O)OCCN(CC)CC)(c1ccccc1)c1ccccc1 | -0.5% (inactive)
CNCC[C@H](Oc1ccc(C(F)(F)F)cc1)c1ccccc1 | 11.2% (active)
COc1cc2c(c(OC)c1OC)-c1ccc(OC)c(=O)cc1[C@@H](NC(C)=O)CC2 | 1.3% (active)
NS(=O)(=O)c1cc2c(cc1Cl)NC(C1CC3C=CC1C3)NS2(=O)=O (stereo not given) | -0.4% (inactive)
CC[C@H]1CN2CCc3cc(OC)c(OC)cc3[C@@H]2C[C@@H]1C[C@H]1NCCc2cc(OC)c(OC)cc21 | 1.7% (active)
CN1[C@@H](CC(=O)c2ccccc2)CCC[C@H]1C[C@H](O)c1ccccc1 | 4.3% (active)
N=C(N)N1CCc2ccccc2C1 | -3.7% (inactive)
CCCc1c(-c2ccc(O)cc2)nn(-c2ccc(O)cc2)c1-c1ccc(O)cc1 | 17.5% (active)
COC(=O)C1=C(C)NC(C)=C(C(=O)OC(C)(C)CN(C)CCC(c2ccccc2)c2ccccc2)C1c1cccc([N+](=O)[O-])c1 (stereo not given) | -1.4% (inactive)
CCOC(=O)C12CC1/C(=N/O)c1ccccc1O2 (stereo not given) | 0.7% (active)
CN1CCC(=C2c3ccccc3CC(=O)c3sccc32)CC1 | 0.8% (active)
O=C1c2c(O)ccc(O)c2C(=O)c2c(NCCNCCO)ccc(NCCNCCO)c21 | 42% (active)
CCCCNC(=O)NS(=O)(=O)c1ccc(C)cc1 | -6.3% (inactive)
